Assay [1] is described as follows: qHTS assay to identify small molecule agonists of the vitamin D receptor (VDR) signaling pathway - cell viability counter screen (AID 743224). Also: nearly all actives have a fitted effect of over 50% in size. Also: potency is read from the fitted curve at half-maximal effect. A digest of the protocol:
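VDR-bla cells were preincubated 4 h at 37C/5% CO2, then exposed to compounds for 16 h. After the 2 h room-temperature bla FRET read, CellTiter-Glo was added to the same wells and luminescence read after 30 min.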
On the technique in general: qHTS replaces the single test concentration by a dilution series.

Assay [2] can be described thus: qHTS assay to identify small molecule antagonists of the vitamin D receptor (VDR) signaling pathway - cell viability counter screen (AID 743225). Also: nearly all actives have a fitted effect of over 50% in size. Also: potency is read from the fitted curve at half-maximal effect. An outline of the steps: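 Compounds were pinned onto VDR-bla HEK 293T cells together with 1-alpha,25-dihydroxyvitamin D3 at 3 nM final. After 16 h at 37C and 5% CO2 plus the reporter readout, cell viability was measured by CellTiter-Glo luminescence (30 min, room temperature).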

Assay [3] can be described thus: qHTS assay to identify small molecule agonists of the NFkB signaling pathway - cell viability counter screen (AID 1159515; calls by dose curve; also: nearly all actives have a fitted effect of over 55% in size; also: potency is read from the fitted curve at half-maximal effect). An outline of the steps:
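NFkB-bla ME-180 cells, 2,000/well, were plated overnight at 37 C, 5% CO2, then exposed to compounds in DMSO for 5 hr. After the bla FRET read, CellTiter-Glo was added to the same wells; luminescence was read after 30 min at room temperature.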

Assay [4] is described as follows: qHTS assay to identify small molecule agonists of the endoplasmic reticulum stress response signaling pathway - cell viability counter screen (AID 1159517; calls by dose curve; also: nearly all actives have a fitted effect of over 50% in size; also: potency is read from the fitted curve at half-maximal effect). An outline of the steps: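 Cells, HeLa ESRE-bla; density, 1,500/well; dosing, 5 hr at 37 C, 5% CO2; readout, CellTiter-Glo luminescence after 30 min RT.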
Assay [5] in a line: qHTS assay to identify small molecule antagonists of the retinoid-related orphan receptor gamma (ROR-gamma) signaling pathway - cell viability counter screen (AID 1159520). Also: nearly all actives have a fitted effect of over 50% in size. Also: potency is read from the fitted curve at half-maximal effect. A digest of the protocol: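 Cytotoxicity was read from cellular ATP (CellTiter-Glo luminescence) after 16 hr at 37 C with 1 uM doxycycline induction. The inducer was added 2 hr after compound transfer to Tet-on ROR gamma CHO cells.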

Assay [6] addresses Nuclear receptor ROR-gamma (Homo sapiens) (UniProt P51449). Briefly: qHTS assay to identify small molecule antagonists of the retinoid-related orphan receptor gamma (ROR-gamma) signaling pathway (AID 1159521; also: nearly all actives have a fitted effect of over 50% in size; also: potency is read from the fitted curve at half-maximal effect). A digest of the protocol: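 Test compounds were applied to Tet-on RORγ CHO cells 2 h ahead of doxycycline hyclate (1 uM final). Luciferase reporter activity was quantified by luminescence after 16 h at 37 C and 5% CO2.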

Assay [7] can be described thus: qHTS assay to identify small molecule agonists of the AP-1 signaling pathway - cell viability counter screen (AID 1159525; calls by dose curve; also: nearly all actives have a fitted effect of over 55% in size; also: potency is read from the fitted curve at half-maximal effect). A digest of the protocol: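 Luminescent ATP readout (Cell Titer Glo, 30 min RT), normalised to DMSO and tetra n-octyl ammonium bromide controls. Cells were ME-180 AP-1-bla in 0.5% dialyzed FBS Opti-MEM, with a 5 h, 37 °C compound exposure.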

Assay [8] can be described thus: qHTS assay to identify small molecule agonists of the RXR signaling pathway - cell viability counter screen (AID 1159529). Also: nearly all actives have a fitted effect of over 50% in size. Also: potency is read from the fitted curve at half-maximal effect. A digest of the protocol:
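Compounds dissolved in DMSO were pinned onto HEK 293T cells carrying a beta-lactamase reporter under RXR-alpha control and incubated 16 hr. Cytotoxicity was then quantified by CellTiter-Glo luminescence.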

A short description of assay [9]: qHTS assay to identify small molecule antagonists of the retinoid acid receptor (RAR) signaling pathway - cell viability counter screen (AID 1159551). Also: nearly all actives have a fitted effect of over 35% in size. Also: potency is read from the fitted curve at half-maximal effect. A digest of the protocol:
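C3RL4 cells were seeded overnight at 37 C, then treated with compounds plus 1 uM (final) retinol for 6 h at 37 C. Viability was read as ATP by CellTiter-Glo luminescence after 30 min at room temperature.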

A short description of assay [10]: qHTS assay to identify small molecule antagonists of the retinoic acid receptor (RAR) signaling pathway (AID 1159552; also: nearly all actives have a fitted effect of over 50% in size; also: potency is read from the fitted curve at half-maximal effect). An outline of the steps:
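Test chemicals and DMSO controls were pin-transferred onto C3RL4 cells a day after seeding; retinol (1 uM final) followed at once. Luminescent reporter output was quantified after 6 hr of co-incubation and 30 min with detection reagent.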

Assay [11] in a line: qHTS assay to identify small molecule agonists of the retinoic acid receptor (RAR) signaling pathway (AID 1159553). An outline of the steps:
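C3RL4 cells carrying a RARE luciferase reporter were plated overnight at 37 C, then exposed to compounds in DMSO for 6 hr at 37 C and 5% CO2. Luminescence was read 30 min after luciferase reagent addition at room temperature.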

The nature of assay [12]: qHTS assay to identify small molecule antagonists of the estrogen related receptor (ERR) signaling pathway from Tox21 library - cell viability counter screen (AID 1224834). Also: nearly all actives have a fitted effect of over 30% in size. Also: potency is read from the fitted curve at half-maximal effect. A digest of the protocol:
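ERR reporter cells were plated 6 h before compound addition, then exposed to test compounds in DMSO for 17.5 h at 37 C. Viability was read as CellTiter-Fluor fluorescence after a 30-minute incubation at 37 C.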

Assay [13] concerns the target Luciferin 4-monooxygenase (Photinus pyralis) (UniProt P08659). Briefly: qHTS assay to identify small molecule inhibitors of firefly luciferase (AID 1224835). Also: nearly all actives have a fitted effect of over 25% in size. Also: potency is read from the fitted curve at half-maximal effect. A digest of the protocol:
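Inhibition of purified Photinus luciferase is measured by luminescence. Substrate levels (D-luciferin, ATP) sit at their KM values. Each compound is tested in a concentration series.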

Assay [14] deals with Retinoic acid receptor RXR-alpha (Homo sapiens) (UniProt P19793). Kind of assay: qHTS assay to identify small molecule agonists of the RXR signaling pathway (AID 1159527; calls by dose curve; also: nearly all actives have a fitted effect of over 35% in size). An outline of the steps: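 Using 9-cis retinoic acid as the reference agonist, chemicals were tested in HEK 293T cells […] for 16 hr; substrate loading lasted 2 hr at room temperature.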

Assay [15] is described as follows: qHTS assay to identify small molecule agonists of the AP-1 signaling pathway (AID 1159526; calls by dose curve).

Inconclusive results are not listed. Active and inactive are the calls of the source. Unless noted, calls follow the shape of the dose curve; as a rule, active = well fitted curve in the direction sought with a large enough effect in the repeat runs; inconclusive = weak or mixed curves; inactive = no such curve, though single readings can be large; an effect the other way counts as inactive or inconclusive.

Retinoic acid receptor RXR-alpha (Homo sapiens), sequence (P19793 whole entry, looked up): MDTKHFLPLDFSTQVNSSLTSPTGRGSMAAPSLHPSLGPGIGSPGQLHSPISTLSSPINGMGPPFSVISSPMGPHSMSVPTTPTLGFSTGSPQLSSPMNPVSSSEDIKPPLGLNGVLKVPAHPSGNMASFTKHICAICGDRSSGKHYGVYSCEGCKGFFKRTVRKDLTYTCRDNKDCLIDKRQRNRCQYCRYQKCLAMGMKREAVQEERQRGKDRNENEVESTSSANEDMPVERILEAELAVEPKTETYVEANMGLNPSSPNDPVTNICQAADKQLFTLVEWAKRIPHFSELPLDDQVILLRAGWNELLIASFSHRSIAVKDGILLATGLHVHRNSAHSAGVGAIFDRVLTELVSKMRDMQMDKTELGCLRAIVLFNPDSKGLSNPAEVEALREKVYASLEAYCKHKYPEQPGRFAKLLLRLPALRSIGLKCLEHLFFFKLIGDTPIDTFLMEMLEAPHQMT
Luciferin 4-monooxygenase (Photinus pyralis), sequence (P08659 whole entry, looked up): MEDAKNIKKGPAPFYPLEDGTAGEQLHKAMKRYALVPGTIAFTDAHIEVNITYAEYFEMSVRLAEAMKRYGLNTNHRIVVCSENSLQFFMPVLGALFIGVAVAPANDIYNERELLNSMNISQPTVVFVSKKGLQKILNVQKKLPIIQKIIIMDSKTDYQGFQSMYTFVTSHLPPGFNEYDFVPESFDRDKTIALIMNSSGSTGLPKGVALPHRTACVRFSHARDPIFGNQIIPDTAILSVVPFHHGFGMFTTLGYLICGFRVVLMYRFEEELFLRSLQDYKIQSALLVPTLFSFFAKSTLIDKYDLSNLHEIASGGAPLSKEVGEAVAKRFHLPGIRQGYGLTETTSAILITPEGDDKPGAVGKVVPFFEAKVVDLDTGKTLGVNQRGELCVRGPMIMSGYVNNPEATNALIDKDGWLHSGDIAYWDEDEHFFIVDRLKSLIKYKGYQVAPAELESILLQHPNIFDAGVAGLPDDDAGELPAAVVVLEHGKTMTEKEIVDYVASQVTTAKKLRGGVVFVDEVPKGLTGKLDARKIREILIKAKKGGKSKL

As for `CN(C)c1ccc(C2(c3ccc(N(C)C)cc3)OC(=O)c3cc(N(C)C)ccc32)cc1`, the Potency result in assay [1], in assay [2], in assay [3], in assay [4], in assay [5] and in [6] was “inactive” throughout. The Potency entry in [7], in assay [8], in assay [9], in assay [10], in [11] and in assay [12] was “inactive” in each case. For the same compound, in assay [13], the Potency result was “inactive”.

For the compound `Cc1nc(-c2ccc3c(c2)CCN(CCC2CCC(NC(=O)/C=C/c4ccc(F)cc4)CC2)CC3)no1` (stereo not given), the Potency entry in assay [2], in assay [3], in [4], in assay [7], in [8] and in [9] was “inactive” each time. The Potency in assay [5] is 15.4 µM (active); in [6] it was 1.94 µM (active).

As to `O=C1C=CC(=O)N1c1ccc(Cc2ccc(N3C(=O)C=CC3=O)cc2)cc1`, the Potency in assay [1] is 17.4 µM (active); in assay [2], 21.9 µM (active); in assay [3], 24.5 µM (active); in [4], 34.7 µM (active); in [5], 15.4 µM (active); in [6], 8.63 µM (active). The Potency is 24.5 µM (active) in assay [7]; 17.4 µM (active) in assay [8]; 61.1 µM (active) in assay [9]; 13.7 µM (active) in [10]; 30.6 µM (active) in assay [12]; 15.9 µM (active) in [13].

For the compound `Cc1cccc2c1cc1ccc3cccc4ccc2c1c34`, the Potency entry in [1], in assay [2], in assay [3], in assay [4], in [5] and in assay [6] was “inactive” each time. Further, the Potency result in assay [7], in [8], in assay [9], in [10], in assay [12] and in [13] was “inactive” throughout.

Consider `CCCCCCCCCCCCCCCC[N+](C)(C)CCN(Cc1ccc(OC)cc1)c1ncccn1`, for which the Potency is 19 µM (active) in assay [2]; 23.9 µM (active) in [3]; 21.3 µM (active) in assay [4]; 29.8 µM (active) in assay [5]; 33.5 µM (active) in assay [6]; 21.3 µM (active) in assay [7]. Further, the Potency in assay [8] is 5.35 µM (active); in assay [9] it was 29.8 µM (active); in assay [12], 29.8 µM (active). For the same compound, the Potency result in [13] was “inactive”.

As to `CCc1cc(Cc2cc(CC)cc(C(C)(C)C)c2O)c(O)c(C(C)(C)C)c1`, the Potency in [1] is 6.17 µM (active); in [2], 4.36 µM (active); in [3] it was 15.5 µM (active); in assay [4], 21.9 µM (active); in assay [5] it was 27.3 µM (active); in assay [6], 19.3 µM (active). Besides, the Potency in [7] is 11 µM (active); in [8], 13.8 µM (active); in assay [9] it was 68.6 µM (active); in assay [10], 27.3 µM (active); in assay [12], 54.5 µM (active). Also, in assay [13], the Potency result is “inactive”.

For the compound `Cc1ccc2oc(CN(Cc3ccccc3)C(=O)Nc3c(F)cc(F)cc3F)c(-c3ccc(Cl)cc3)c2c1`, the Potency entry in assay [1], in assay [2], in assay [3], in assay [4], in [5] and in [7] was “inactive” each time. For the same compound, the Potency result in assay [14], in [8], in assay [10], in assay [11], in assay [12] and in [13] was “inactive” each time. Further, the Potency in assay [6] is 14.9 µM (active).

As for `CCCCCCC[N+](CC)(CC)CCCCc1ccc(Cl)cc1`, the Potency entry in assay [2], in assay [3], in [4], in assay [5], in assay [6] and in assay [7] was “inactive” each time. Moreover, the Potency result in [15], in assay [9], in assay [11] and in [13] was “inactive” each time. Besides, the Potency in assay [12] was 23.7 µM (active).

As to `COc1cc(/C=C/C(=O)O[C@H]2CC[C@]34C[C@]35CC[C@]3(C)[C@@H]([C@H](C)CCC=C(C)C)CC[C@@]3(C)[C@@H]5CC[C@H]4C2(C)C)ccc1O`, the Potency result in assay [1], in assay [2], in assay [3], in assay [4], in assay [5] and in [6] was “inactive” in each case. In addition, the Potency entry in [7], in assay [14], in assay [8], in assay [10], in [11] and in assay [12] was “inactive” throughout. Moreover, in assay [13], the Potency entry is “inactive”.

As for `CCCCCCCCCCCCCCCS(=O)(=O)Oc1ccccc1`, the Potency result in [1], in [2], in assay [3], in [4], in assay [5] and in [6] was “inactive” each time. Further, the Potency result in assay [7], in [14], in [9], in assay [10], in assay [11] and in assay [12] was “inactive” in each case. Further, the Potency entry in assay [13] was “inactive”.

Consider `Cc1cc(=O)oc2cc(N(C)C)ccc12`, for which the Potency result in assay [1], in assay [2], in assay [3], in [4], in assay [5] and in [6] was “inactive” throughout. The Potency entry in [7], in assay [8], in [9], in assay [10] and in assay [11] was “inactive” in each case.

Regarding `CCCCCCCCNC(C)C(O)c1ccc(SC(C)C)cc1` (stereo not given), the Potency in assay [1] was 13.3 µM (active); in [2], 9.52 µM (active); in [3], 13.4 µM (active); in assay [4], 19 µM (active); in assay [5], 18.8 µM (active); in [6], 23.7 µM (active). In addition, the Potency in assay [7] was 16.9 µM (active); in assay [8], 9.52 µM (active); in assay [9], 26.6 µM (active); in assay [10], 13.3 µM (active); in [12], 26.6 µM (active). Further, in [13], the Potency entry was “inactive”.

Turning to `CCCCN1C(=O)[C@@H]([C@H](O)C2CCCCC2)NC(=O)C12CCN(Cc1ccc(Oc3ccc(C(=O)O)cc3)cc1)CC2`, the Potency result in assay [3], in assay [4], in assay [5], in assay [6], in assay [7] and in assay [8] was “inactive” each time. The Potency entry in [9] is “inactive”.

For the compound `CSc1ccc(/C=C2/C(C)=C(CC(=O)O)c3cc(F)ccc32)cc1`, the Potency result in assay [2], in [3], in assay [4], in assay [5], in assay [6] and in [7] was “inactive” each time. Further, the Potency entry in assay [8], in [9], in assay [10] and in assay [11] was “inactive” in each case.

As for `Cc1cc(O)c2ccccc2c1O`, the Potency in assay [1] is 7.5 µM (active); in assay [2], 13.4 µM (active); in assay [3], 13.4 µM (active); in assay [4], 16.9 µM (active); in assay [5] it was 7.5 µM (active); in [6], 11.9 µM (active). Besides, the Potency is 10.7 µM (active) in assay [7], 15.1 µM (active) in assay [8], 13.3 µM (active) in [9] and 16.8 µM (active) in assay [10]. Also, the Potency result in [13] was “inactive”.

Consider `CCCCCCCCCCCC[N+](C)(C)CCCCCCCCCCCC`, for which the Potency in assay [2] is 24.5 µM (active); in assay [3] it was 21.9 µM (active); in [4] it was 43.6 µM (active); in [5] it was 27.3 µM (active); in assay [6] it was 19.3 µM (active); in assay [7] it was 30.9 µM (active). Moreover, the values for the Potency in assay [8], in [9] and in assay [12] were 15.5 µM (active), 43.3 µM (active) and 27.3 µM (active), respectively.

Regarding `Clc1ccc(C(Cn2ccnc2)OCc2ccc(Sc3ccccc3)cc2)c(Cl)c1` (stereo not given), the Potency in assay [1] is 33.5 µM (active). The Potency entry in assay [3], in [4], in assay [5], in [6], in [7] and in assay [14] was “inactive” in each case. For the same compound, the Potency result in assay [8], in [9], in assay [10], in [11], in assay [12] and in assay [13] was “inactive” in each case.

For the origin of these results see PubChem BioAssay (Tox21).
